Out of some 5,500 compounds screened, about 2,000 (36%) were called active. Inconclusive results (about 18%) are left out. Cut-off read from the data, not from the text of the source: active = normalized growth mostly below about 0.91 (no sharp cut-off); inconclusive = no clear call, values can overlap the other calls; inactive = mostly above about 0.92. The list shows a part of the results.
Assay: chemical genetic growth profiling, strain panel (AID 1159580);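 note: tested at 20 µM; growth read once vehicle control cultures reached saturation at 30 °C; 1 = growth at the plate median or of vehicle wells; lower values mean less growth of the strain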
Settings: growth OD
[1] = S. cerevisiae deletion strains, locus YDL101C, strain DUN1, hits give low values
[2] = S. cerevisiae deletion strains, locus YHR030C, strain SLT2, hits give low values

Measured: normalized growth

O=C(NC1Cc2ccccc2C1)c1cncc(Br)c1
inactive: S. cerevisiae deletion strains, locus YAL013W, strain DEP1, hits give low values 1 | S. cerevisiae deletion strains, locus YBR229C, strain ROT2, hits give low values 0.992 | S. cerevisiae deletion strains, locus YCL061C, strain MRC1, hits give low values 0.982 | [1] 1 | S. cerevisiae deletion strains, locus YDL134C, strain PPH21, hits give low values 1.05 | S. cerevisiae deletion strains, locus YDR150W, strain NUM1, hits give low values 0.937 | S. cerevisiae deletion strains, locus YEL061C, strain CIN8, hits give low values 0.99 | S. cerevisiae deletion strains, locus YGR078C, strain PAC10, hits give low values 0.994 | S. cerevisiae deletion strains, locus YGR229C, strain SMI1, hits give low values 0.985 | [2] 0.848 | S. cerevisiae deletion strains, locus YHR087W, strain rtc3, hits give low values 0.985 | S. cerevisiae deletion strains, locus YJL187C, strain SWE1, hits give low values 1.01 | S. cerevisiae deletion strains, locus YJR043C, strain POL32, hits give low values 0.994 | S. cerevisiae deletion strains, locus YJR075W, strain HOC1, hits give low values 0.982 | S. cerevisiae deletion strains, locus YKL190W, strain CNB1, hits give low values 0.99 | S. cerevisiae deletion strains, locus YLR039C, strain RIC1, hits give low values 1.03 | S. cerevisiae deletion strains, locus YLR058C, strain SHM2 (second series), hits give low values 0.985 | S. cerevisiae deletion strains, locus YLR085C, strain ARP6, hits give low values 0.952 | S. cerevisiae deletion strains, locus YLR262C, strain YPT6, hits give low values 0.992 | S. cerevisiae deletion strains, locus YML094W, strain GIM5, hits give low values 0.98 | S. cerevisiae deletion strains, locus YMR219W, strain ESC1, hits give low values 0.991 | S. cerevisiae deletion strains, locus YMR263W, strain SAP30, hits give low values 0.984 | S. cerevisiae deletion strains, locus YMR307W, strain GAS1, hits give low values 0.912 | S. cerevisiae deletion strains, locus YNL153C, strain GIM3, hits give low values 0.994 | S. cerevisiae deletion strains, locus YNL298W, strain CLA4 (second series), hits give low values 0.966 | S. cerevisiae deletion strains, locus YNL322C, strain KRE1, hits give low values 0.995 | S. cerevisiae deletion strains, locus YNR030W, strain Alg12, hits give low values 0.982 | S. cerevisiae deletion strains, locus YPL055C, strain LGE1, hits give low values 0.982 | S. cerevisiae deletion strains, locus YPL241C, strain CIN2, hits give low values 0.98 | S. cerevisiae deletion strains, locus YPR135W, strain CTF4, hits give low values 0.836 | S. cerevisiae strains, strain wild type, hits give low values 0.988

S=C(Nc1ccc(Cl)cc1)SCc1c(Cl)cccc1Cl
inactive: S. cerevisiae deletion strains, locus YAR019C, strain CDC15, hits give low values 0.976 | S. cerevisiae deletion strains, locus YBL105C, strain PKC1, hits give low values 0.984 | S. cerevisiae deletion strains, locus YBR135W, strain CKS1, hits give low values 0.977 | S. cerevisiae deletion strains, locus YBR136W, strain MEC1, hits give low values 0.996 | S. cerevisiae deletion strains, locus YBR160W, strain CDC28, hits give low values 0.987 | S. cerevisiae deletion strains, locus YDL017W, strain CDC7, hits give low values 0.984 | S. cerevisiae deletion strains, locus YDL028C, strain MPS1, hits give low values 0.985 | [1] 0.993 | S. cerevisiae deletion strains, locus YDL108W, strain KIN28, hits give low values 0.997 | S. cerevisiae deletion strains, locus YDL132W, strain cdc53, hits give low values 0.979 | S. cerevisiae deletion strains, locus YDL214C, strain PRR2, hits give low values 0.96 | S. cerevisiae deletion strains, locus YDR052C, strain DBF4, hits give low values 0.989 | S. cerevisiae deletion strains, locus YDR054C, strain cdc34, hits give low values 0.978 | S. cerevisiae deletion strains, locus YDR226W, strain ADK1, hits give low values 0.983 | S. cerevisiae deletion strains, locus YDR477W, strain SNF1, hits give low values 0.95 | S. cerevisiae deletion strains, locus YER123W, strain YCK3, hits give low values 0.973 | S. cerevisiae deletion strains, locus YER133W, strain GLC7, hits give low values 0.915 | S. cerevisiae deletion strains, locus YFL009W, strain cdc4, hits give low values 0.977 | S. cerevisiae deletion strains, locus YFL029C, strain CAK1, hits give low values 0.974 | S. cerevisiae deletion strains, locus YFR003C, strain YPI1, hits give low values 0.984 | S. cerevisiae deletion strains, locus YFR019W, strain FAB1, hits give low values 0.961 | S. cerevisiae deletion strains, locus YFR028C, strain CDC14, hits give low values 0.971 | S. cerevisiae deletion strains, locus YGR040W, strain KSS1, hits give low values 0.938 | S. cerevisiae deletion strains, locus YGR052W, strain FMP48, hits give low values 1.06 | S. cerevisiae deletion strains, locus YGR092W, strain DBF2, hits give low values 0.89 | [2] 0.996 | S. cerevisiae deletion strains, locus YHR079C, strain IRE1, hits give low values 1.08 | S. cerevisiae deletion strains, locus YHR082C, strain KSP1, hits give low values 1.03 | S. cerevisiae deletion strains, locus YHR205W, strain SCH9, hits give low values 0.999 | S. cerevisiae deletion strains, locus YIL147C, strain SLN1, hits give low values 0.992 | S. cerevisiae deletion strains, locus YJL095W, strain BCK1, hits give low values 1.05 | S. cerevisiae deletion strains, locus YJL128C, strain PBS2, hits give low values 0.967 | S. cerevisiae deletion strains, locus YJL157C, strain FAR1, hits give low values 0.96 | S. cerevisiae deletion strains, locus YJR016C, strain ILV3, hits give low values 0.973 | S. cerevisiae deletion strains, locus YJR066W, strain TOR1 (second series), hits give low values 0.932 | S. cerevisiae deletion strains, locus YJR066W, strain TOR1, hits give low values 1.02 | S. cerevisiae deletion strains, locus YKL048C, strain ELM1, hits give low values 0.992 | S. cerevisiae deletion strains, locus YKL067W, strain YNK1, hits give low values 0.972 | S. cerevisiae deletion strains, locus YKL101W, strain HSL1, hits give low values 0.994 | S. cerevisiae deletion strains, locus YKL193C, strain SDS22, hits give low values 0.978 | S. cerevisiae deletion strains, locus YKL203C, strain TOR2, hits give low values 1.02 | S. cerevisiae deletion strains, locus YLR113W, strain HOG1, hits give low values 1.09 | S. cerevisiae deletion strains, locus YLR133W, strain CKI1, hits give low values 0.993 | S. cerevisiae deletion strains, locus YLR403W, strain SFP1, hits give low values 0.95 | S. cerevisiae deletion strains, locus YML070W, strain DAK1, hits give low values 0.957 | S. cerevisiae deletion strains, locus YMR001C, strain CDC5, hits give low values 0.971 | S. cerevisiae deletion strains, locus YMR205C, strain PFK2 (second series), hits give low values 0.987 | S. cerevisiae deletion strains, locus YMR277W, strain FCP1, hits give low values 0.973 | S. cerevisiae deletion strains, locus YNL006W, strain LST8, hits give low values 0.972 | S. cerevisiae deletion strains, locus YNL020C, strain ARK1, hits give low values 0.983 | S. cerevisiae deletion strains, locus YNL161W, strain CBK1, hits give low values 0.978 | S. cerevisiae deletion strains, locus YNL183C, strain NPR1, hits give low values 1.03 | S. cerevisiae deletion strains, locus YNL207W, strain RIO2, hits give low values 0.983 | S. cerevisiae deletion strains, locus YNL222W, strain SSU72, hits give low values 0.976 | S. cerevisiae deletion strains, locus YNL307C, strain MCK1 (second series), hits give low values 0.978 | S. cerevisiae deletion strains, locus YOL078W, strain AVO1, hits give low values 0.979 | S. cerevisiae deletion strains, locus YOL136C, strain PFK27, hits give low values 0.973 | S. cerevisiae deletion strains, locus YOR061W, strain CKA2, hits give low values 0.955 | S. cerevisiae deletion strains, locus YOR119C, strain RIO1, hits give low values 0.97 | S. cerevisiae deletion strains, locus YOR231W, strain MKK1, hits give low values 1.06 | S. cerevisiae deletion strains, locus YOR329C, strain SCD5, hits give low values 0.983 | S. cerevisiae deletion strains, locus YPL031C, strain PHO85, hits give low values 0.956 | S. cerevisiae deletion strains, locus YPL153C, strain RAD53, hits give low values 0.949 | S. cerevisiae deletion strains, locus YPL204W, strain HRR25, hits give low values 0.939 | S. cerevisiae deletion strains, locus YPL209C, strain IPL1, hits give low values 0.989 | S. cerevisiae deletion strains, locus YPL256C, strain CLN2, hits give low values 1.08 | S. cerevisiae deletion strains, locus YPR025C, strain CCL1, hits give low values 0.987 | S. cerevisiae deletion strains, locus YPR106W, strain ISR1, hits give low values 0.994 | S. cerevisiae deletion strains, locus YPR111W, strain DBF20, hits give low values 0.986 | S. cerevisiae deletion strains, strain NNK1, hits give low values 0.999 | S. cerevisiae deletion strains, strain TSCII, hits give low values 0.981

Reference: PubChem BioAssay AID1159580 (chemical genetic matrix, 2015)
